Data on five molecules can be found in PubChem BioAssay (EPA / NIEHS).

As usually defined, the AC50 is the concentration at which the activity in the assay is half-maximal.

Active and inactive are the calls of the source. The calls were made as follows: active = hit-call score of the fitted dose curve at least 0.9, where 1 is the maximum; inactive = score below 0.9.

What all share (conditions): mRNA level, 48 h; actives raise or lower the signal
Read-out in assay [1]: Fatty acid synthase (Homo sapiens) (UniProt P49327)
Kind of assay: LTEA_HepaRG_FASN: Life Technologies and Expression Analysis (LTEA) Assay for Fatty Acid Synthase (FASN) using HepaRG (AID 2283448). Summed up:
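FASN transcript measured by TaqMan qRT-PCR, normalised to three housekeeping genes, after 48 h chemical exposure of HepaRG cells. Eight-point half-log series from 100 uM in 0.5% DMSO, duplicates; gain or loss fitted against vehicle.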

Read-out in assay [2]: Cyclin D2 (CCND2), CCND2 (gene 894)
As to the kind of experiment: LTEA_HepaRG_CCND2: Life Technologies and Expression Analysis (LTEA) Assay for Cyclin D2 (CCND2) using HepaRG (AID 2283449).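 Also: CCND2 transcript measured by TaqMan qRT-PCR and normalised to three housekeeping genes.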 The gist of the method:
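HepaRG, 48 h dosing, 8-pt half-log curve from 100 uM, 0.5% DMSO; duplicate wells. Readout: CCND2 transcript by microfluidic qRT-PCR, housekeeping-normalised; bidirectional fit vs DMSO baseline.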

Read-out in assay [3]: Cyclin Dependent Kinase Inhibitor 1A (CDKN1A), CDKN1A (gene 1026)
Kind of assay: LTEA_HepaRG_CDKN1A: Life Technologies and Expression Analysis (LTEA) Assay for Cyclin Dependent Kinase Inhibitor 1A (CDKN1A) using HepaRG (AID 2283450). Summed up:
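Differentiated human HepaRG cells, pre-cultured 48 h, were exposed in duplicate for 48 h in serum-free induction medium to eight half-log concentrations up to 100 uM (0.5% DMSO). CDKN1A mRNA was measured by qRT-PCR, normalized to ACTB/GAPDH/POLR2A, bidirectionally fitted versus DMSO.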

Read-out in assay [4]: Cyclin D1 (CCND1), CCND1 (gene 595)
Kind of assay: LTEA_HepaRG_CCND1: Life Technologies and Expression Analysis (LTEA) Assay for Cyclin D1 (CCND1) using HepaRG (AID 2283451). Summed up:
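Differentiated human HepaRG cells in serum-free induction medium were exposed 48 h to eight half-log concentrations up to 100 uM in 0.5% DMSO; mRNA quantified by TaqMan qRT-PCR, normalized to ACTB, GAPDH, POLR2A, fitted bidirectionally versus DMSO.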

Read-out in assay [5]: catalase (CAT), CAT (gene 847)
As to the kind of experiment: LTEA_HepaRG_CAT: Life Technologies and Expression Analysis (LTEA) Assay for catalase (CAT) using HepaRG (AID 2283452). Summed up: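 HepaRG cells in serum-free induction medium, 0.5% DMSO vehicle, exposed 48 h in duplicate over 8 half-log concentrations from 100 uM. CAT mRNA measured by qRT-PCR, normalized to ACTB, GAPDH, POLR2A; bidirectional fit versus DMSO.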

Read-out in assay [6]: flavin-containing dimethylaniline monooxygenases 3 (FMO3), FMO3 (gene 2328)
Kind of assay: LTEA_HepaRG_FMO3: Life Technologies and Expression Analysis (LTEA) Assay for flavin-containing dimethylaniline monooxygenases 3 (FMO3) using HepaRG (AID 2283453). The gist of the method: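 FMO3 transcript quantified by TaqMan qRT-PCR against three housekeeping genes after 48 h chemical exposure of HepaRG cells. Eight-point half-log series, top 100 uM, 0.5% DMSO vehicle; phenobarbital 1mM induction control; up- or down-regulation fitted.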

Read-out in assay [7]: CFLAR gene, CFLAR (gene 8837)
As to the kind of experiment: LTEA_HepaRG_CFLAR: Life Technologies and Expression Analysis (LTEA) Assay for CFLAR gene using HepaRG (AID 2283455). The gist of the method: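 qRT-PCR read-out (Fluidigm/TaqMan) of CFLAR mRNA, normalized to three housekeeping genes, in differentiated human HepaRG cells after 48 h chemical exposure; 8-point half-log series from 100 uM in 0.5% DMSO; bidirectional curve fitting versus DMSO.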

Read-out in assay [8]: Forkhead box O1 (FOXO1), FOXO1 (gene 2308)
Kind of assay: LTEA_HepaRG_FOXO1: Life Technologies and Expression Analysis (LTEA) Assay for Forkhead box O1 (FOXO1) using HepaRG (AID 2283456). The gist of the method:
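HepaRG, 48 h exposure, 8-pt half-log series from 100 uM in 0.5% DMSO, duplicates; Fluidigm qRT-PCR mRNA, housekeeping-normalised; bidirectional fit vs DMSO baseline.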

Read-out in assay [9]: growth arrest and DNA damage 45 (GADD45A), GADD45A (gene 1647)
As to the kind of experiment: LTEA_HepaRG_GADD45A: Life Technologies and Expression Analysis (LTEA) Assay for growth arrest and DNA damage 45 (GADD45A) using HepaRG (AID 2283458). Summed up: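 GADD45A expression was measured by TaqMan qRT-PCR against three housekeeping genes (ACTB, GAPDH, POLR2A) after 48 h treatment of HepaRG cells. Eight-point half-log series up to 100 uM in 0.5% DMSO, run in duplicate.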

Read-out in assay [10]: Forkhead box O3 (FOXO3), FOXO3 (gene 2309)
As to the kind of experiment: LTEA_HepaRG_FOXO3: Life Technologies and Expression Analysis (LTEA) Assay for Forkhead box O3 (FOXO3) using HepaRG (AID 2283459). Summed up:
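qRT-PCR readout of FOXO3 transcript, normalized to three housekeeping genes (ACTB, GAPDH, POLR2A); gain or loss fitted against 0.5% DMSO vehicle. HepaRG cells, 48 h chemical exposure, 8-point half-log series, top 100 uM.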

Read-out in assay [11]: ABC Transporter (ABCB1), ABCB1 (gene 5243)
Kind of assay: LTEA_HepaRG_ABCB1: Life Technologies and Expression Analysis (LTEA) Assay for ABC Transporter (ABCB1) using HepaRG (AID 2283460). The gist of the method:
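HepaRG, 48 h exposure, 8-pt half-log series from 100 uM, 0.5% DMSO vehicle, duplicates. Readout: ABCB1 transcript by Fluidigm TaqMan qRT-PCR, housekeeping-normalized; bidirectional curve fit vs DMSO baseline.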

Read-out in assay [12]: growth arrest and DNA damage 45 (GADD45B), GADD45B (gene 4616)
As to the kind of experiment: LTEA_HepaRG_GADD45B: Life Technologies and Expression Analysis (LTEA) Assay for growth arrest and DNA damage 45 (GADD45B) using HepaRG (AID 2283461). The gist of the method: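 Differentiated HepaRG cells, plated 48 h then switched to serum-free induction medium, were exposed 48 h in duplicate to eight half-log concentrations from 100 uM in 0.5% DMSO; mRNA quantified by qRT-PCR, normalized to ACTB/GAPDH/POLR2A, bidirectional fit versus DMSO.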

Read-out in assay [13]: ABC Transporter (ABCB11), ABCB11 (gene 8647)
Kind of assay: LTEA_HepaRG_ABCB11: Life Technologies and Expression Analysis (LTEA) Assay for ABC Transporter (ABCB11) using HepaRG (AID 2283463). The gist of the method:
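HepaRG, 48 h exposure, 8-pt half-log CRC top 100 uM, 0.5% DMSO vehicle, duplicates. Readout: TaqMan qRT-PCR of ABCB11 mRNA, housekeeping-normalized (ACTB/GAPDH/POLR2A). Bidirectional fit vs DMSO baseline.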

Read-out in assay [14]: Broad substrate specificity ATP-binding cassette transporter ABCG2 (Homo sapiens) (UniProt Q9UNQ0)
As to the kind of experiment: LTEA_HepaRG_ABCG2: Life Technologies and Expression Analysis (LTEA) Assay for ABC Transporter (ABCG2) using HepaRG (AID 2283465). The gist of the method: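 HepaRG, 48 h exposure, 8-pt half-log series from 100 uM, 0.5% DMSO vehicle, duplicates. Readout: ABCG2 transcript by qRT-PCR (Fluidigm array), housekeeping-normalized; bidirectional curve fit relative to DMSO baseline.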

Read-out in assay [15]: ATP-citrate lyase (ACLY), ACLY (gene 47)
Kind of assay: LTEA_HepaRG_ACLY: Life Technologies and Expression Analysis (LTEA) Assay for ATP-citrate lyase (ACLY) using HepaRG (AID 2283466). The gist of the method:
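qRT-PCR readout of ACLY transcript after 48 h chemical treatment of HepaRG cells; expression normalized to three housekeeping genes. Eight-point half-log series, highest 100 uM, 0.5% DMSO vehicle. Gain or loss fitted against DMSO baseline.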

Read-out in assay [16]: Peroxisomal acyl-coenzyme A oxidase 1 (ACOX1) gene, ACOX1 (gene 51)
As to the kind of experiment: LTEA_HepaRG_ACOX1: Life Technologies and Expression Analysis (LTEA) Assay for Peroxisomal acyl-coenzyme A oxidase 1 (ACOX1) gene using HepaRG (AID 2283467). The gist of the method:
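HepaRG, 48 h chemical exposure, 8-pt half-log series from 100 uM top, 0.5% DMSO vehicle, duplicates. Readout: ACOX1 mRNA by Fluidigm qRT-PCR, housekeeping-normalized; bidirectional fit vs DMSO baseline.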

Read-out in assay [17]: Alkaline Phosphatase, Placental (ALPP) gene, ALPP (gene 250)
As to the kind of experiment: LTEA_HepaRG_ALPP: Life Technologies and Expression Analysis (LTEA) Assay for Alkaline Phosphatase, Placental (ALPP) gene using HepaRG (AID 2283468). Summed up:
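Differentiated human HepaRG cells were plated and cultured 48 h, then exposed in duplicate for 48 h in serum-free induction medium to eight half-log concentrations from 100 uM in 0.5% DMSO. ALPP mRNA was measured by TaqMan qRT-PCR, normalized to ACTB, GAPDH, POLR2A.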

Sequence of Broad substrate specificity ATP-binding cassette transporter ABCG2 (Homo sapiens) (Q9UNQ0 whole entry, looked up): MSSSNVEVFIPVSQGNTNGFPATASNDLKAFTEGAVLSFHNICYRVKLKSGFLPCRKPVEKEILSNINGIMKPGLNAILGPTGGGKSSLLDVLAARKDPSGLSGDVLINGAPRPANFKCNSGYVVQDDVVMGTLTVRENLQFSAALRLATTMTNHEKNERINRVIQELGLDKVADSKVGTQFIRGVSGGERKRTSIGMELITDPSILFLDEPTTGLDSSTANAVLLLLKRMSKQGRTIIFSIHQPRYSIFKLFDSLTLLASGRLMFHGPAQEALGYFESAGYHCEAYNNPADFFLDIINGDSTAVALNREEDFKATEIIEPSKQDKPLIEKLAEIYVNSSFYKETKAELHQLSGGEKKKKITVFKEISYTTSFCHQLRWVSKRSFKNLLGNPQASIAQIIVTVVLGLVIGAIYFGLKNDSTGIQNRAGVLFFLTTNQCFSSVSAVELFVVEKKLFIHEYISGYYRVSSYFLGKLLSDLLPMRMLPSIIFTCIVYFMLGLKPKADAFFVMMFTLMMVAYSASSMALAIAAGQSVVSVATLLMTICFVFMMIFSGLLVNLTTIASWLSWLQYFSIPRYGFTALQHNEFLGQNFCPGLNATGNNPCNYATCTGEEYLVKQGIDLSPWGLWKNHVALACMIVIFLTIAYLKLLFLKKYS
Sequence of Fatty acid synthase (Homo sapiens) (P49327 whole entry, looked up): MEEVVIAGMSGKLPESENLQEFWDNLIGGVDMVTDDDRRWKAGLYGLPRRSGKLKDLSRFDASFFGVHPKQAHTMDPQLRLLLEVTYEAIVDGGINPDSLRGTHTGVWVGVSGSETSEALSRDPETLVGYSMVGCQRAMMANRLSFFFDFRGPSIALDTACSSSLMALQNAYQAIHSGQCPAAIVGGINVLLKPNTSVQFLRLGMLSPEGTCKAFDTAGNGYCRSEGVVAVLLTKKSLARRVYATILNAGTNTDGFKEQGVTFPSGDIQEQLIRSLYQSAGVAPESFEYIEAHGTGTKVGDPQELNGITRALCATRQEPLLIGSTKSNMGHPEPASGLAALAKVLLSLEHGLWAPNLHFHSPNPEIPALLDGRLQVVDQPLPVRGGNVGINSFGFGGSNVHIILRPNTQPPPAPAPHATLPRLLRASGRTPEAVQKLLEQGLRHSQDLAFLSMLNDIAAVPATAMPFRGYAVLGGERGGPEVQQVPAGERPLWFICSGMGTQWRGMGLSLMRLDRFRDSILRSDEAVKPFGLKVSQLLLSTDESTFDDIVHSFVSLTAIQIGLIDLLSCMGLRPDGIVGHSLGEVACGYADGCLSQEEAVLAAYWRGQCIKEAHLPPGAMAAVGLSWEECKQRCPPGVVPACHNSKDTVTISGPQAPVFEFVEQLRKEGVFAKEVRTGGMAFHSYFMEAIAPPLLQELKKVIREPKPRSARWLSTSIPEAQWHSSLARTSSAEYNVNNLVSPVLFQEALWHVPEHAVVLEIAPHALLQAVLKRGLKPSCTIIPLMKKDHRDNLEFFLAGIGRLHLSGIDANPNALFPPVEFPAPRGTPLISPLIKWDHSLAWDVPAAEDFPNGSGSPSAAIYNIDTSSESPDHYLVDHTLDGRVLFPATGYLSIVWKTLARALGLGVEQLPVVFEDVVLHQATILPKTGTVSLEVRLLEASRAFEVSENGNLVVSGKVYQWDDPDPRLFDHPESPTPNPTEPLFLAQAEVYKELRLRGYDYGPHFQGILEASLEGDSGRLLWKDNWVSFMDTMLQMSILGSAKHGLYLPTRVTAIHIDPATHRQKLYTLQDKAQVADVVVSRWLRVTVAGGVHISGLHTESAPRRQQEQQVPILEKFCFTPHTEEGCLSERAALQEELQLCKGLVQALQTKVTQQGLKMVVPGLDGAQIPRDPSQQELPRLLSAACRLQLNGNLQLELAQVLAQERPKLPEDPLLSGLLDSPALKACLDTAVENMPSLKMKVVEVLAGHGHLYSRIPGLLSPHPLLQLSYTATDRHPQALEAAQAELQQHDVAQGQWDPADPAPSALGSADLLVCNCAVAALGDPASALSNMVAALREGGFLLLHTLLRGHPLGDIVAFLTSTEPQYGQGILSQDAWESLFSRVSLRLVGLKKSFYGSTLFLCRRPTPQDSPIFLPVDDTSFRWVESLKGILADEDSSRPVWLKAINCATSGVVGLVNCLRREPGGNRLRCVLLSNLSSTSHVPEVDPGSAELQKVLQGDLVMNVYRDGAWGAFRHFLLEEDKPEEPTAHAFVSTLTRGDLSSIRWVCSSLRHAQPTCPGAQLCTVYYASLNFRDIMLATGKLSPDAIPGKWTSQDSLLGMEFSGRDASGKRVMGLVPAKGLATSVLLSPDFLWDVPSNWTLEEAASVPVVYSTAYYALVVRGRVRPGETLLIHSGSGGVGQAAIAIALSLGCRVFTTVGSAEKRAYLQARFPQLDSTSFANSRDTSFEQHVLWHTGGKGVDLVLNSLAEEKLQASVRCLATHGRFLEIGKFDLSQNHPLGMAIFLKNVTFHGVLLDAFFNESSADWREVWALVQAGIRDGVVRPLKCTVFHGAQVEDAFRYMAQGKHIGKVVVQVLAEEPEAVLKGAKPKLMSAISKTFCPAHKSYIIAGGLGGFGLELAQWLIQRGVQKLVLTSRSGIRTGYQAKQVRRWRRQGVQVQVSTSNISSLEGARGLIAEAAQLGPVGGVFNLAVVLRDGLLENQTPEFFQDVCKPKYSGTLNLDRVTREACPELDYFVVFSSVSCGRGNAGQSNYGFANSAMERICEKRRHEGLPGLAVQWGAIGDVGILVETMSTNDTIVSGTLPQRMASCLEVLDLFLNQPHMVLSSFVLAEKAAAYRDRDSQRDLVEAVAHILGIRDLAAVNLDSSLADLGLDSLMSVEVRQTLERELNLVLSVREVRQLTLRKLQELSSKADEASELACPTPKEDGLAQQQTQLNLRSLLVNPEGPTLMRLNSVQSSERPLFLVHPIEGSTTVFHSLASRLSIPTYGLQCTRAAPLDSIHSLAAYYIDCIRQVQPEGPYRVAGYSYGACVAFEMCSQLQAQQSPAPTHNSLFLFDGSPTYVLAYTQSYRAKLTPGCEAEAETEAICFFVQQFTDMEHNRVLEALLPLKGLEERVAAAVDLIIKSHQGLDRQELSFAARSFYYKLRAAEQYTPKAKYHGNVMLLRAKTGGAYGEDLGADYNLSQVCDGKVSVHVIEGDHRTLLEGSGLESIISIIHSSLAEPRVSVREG

With `CCC(C)(C)c1ccc(O)c(C(C)(C)CC)c1`, the result in assay [1], in assay [2], in assay [3], in [4], in [5] and in assay [6] was inactive. For the same molecule, the result in [7], in assay [8], in [9], in [10], in assay [11] and in [12] was inactive. Moreover, the molecule was called inactive in assay [13], in [14], in [15], in assay [16] and in [17].
For the molecule `CN(C)N=O`, the result in assay [1], in assay [2], in [3], in assay [4], in assay [5] and in [6] was inactive. Moreover, the molecule was called inactive in assay [7], in assay [8], in assay [9], in assay [10], in assay [11] and in assay [12]. For the same molecule, the outcome in assay [13], in assay [14], in assay [15], in [16] and in [17] was inactive.
Consider `C=CC(=O)OCCCCCC(C)C`, for which the molecule was classed as inactive in assay [1], in assay [2], in assay [3], in assay [4], in assay [5] and in [6]. Moreover, the molecule was called inactive in assay [7], in assay [8], in assay [9], in assay [10], in [11] and in assay [12]. Also, the molecule was classed as inactive in assay [13], in [14], in assay [15], in [16] and in [17].
`C=C(C)C(=O)[O][Sn]([CH2]CCC)([CH2]CCC)[CH2]CCC`: the call in assay [1], in assay [2], in assay [3], in assay [4], in [5] and in assay [10] was inactive. Moreover, the outcome in [12], in assay [15] and in assay [16] was inactive. Further, the AC50 in assay [6] was 74.9 µM (active); in [7] it was 4.03 µM (active); in assay [8], 1.98 µM (active); in [9], 0.314 µM (active); in [11], 3.08 µM (active); in assay [13], 2.02 µM (active). The AC50 in assay [14] is 0.917 µM (active); in assay [17], 1.58 µM (active).
On to `CC(C)(c1ccccc1)c1ccc(O)c(C(C)(C)c2ccccc2)c1`, for which the molecule was classed as inactive in assay [2], in assay [3], in assay [4], in assay [7], in assay [8] and in [9]. The call in assay [10], in assay [12], in assay [15] and in assay [17] was inactive. Moreover, the AC50 in assay [5] is 60.7 µM (active); in assay [6], 78.2 µM (active); in [11] it was 22.1 µM (active); in [13], 43.1 µM (active); in assay [14], 36.2 µM (active); in [16], 50 µM (active).
